Jurkat NFkB inh – lowers PMA/ionomycin-induced NF-kB signal in Jurkat cells; PMA/ionomycin-induced NF-kB luciferase reporter, luminescence; inhibition, % at 4 µM; actives 0.53% (n = 330,000); AID 435003; in the data active means inhibition above about 50%
Beta apoptosis – beta cell apoptosis inhibition; INS-1E cytokine-induced death, ATP luminescence, 48 h; percent of positive-control rescue, neutral wells zero; protection from apoptosis, % (concentration not given with the values); actives 0.8% (n = 300,000); AID 435005;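 active means Every replicate reaches about 75%, or at least half do and their mean reaches it too, limit read from the data; inconclusive means At least half of replicates reach the limit but their mean does not; inactive means Under half of replicates reach the limit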;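 further: 0% = cytokine-treated negative control wells and 100% = positive control rescue; higher means more ATP so stronger rescue from cytokine killing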
Gli-Sufu antag – antagonists of Gli-Sufu signaling; Sufu-KO-LIGHT fibroblasts, Gli luciferase reporter luminescence; inhibition, % at 5 µM; actives 0.74% (n = 340,000); AID 588413;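 active means inhibition above about 55%, limit read from the data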;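 further: 0% = DMSO-treated cells and 100% = wells with medium but no cells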
Mdm2 MdmX PPI – human Mdm2/MdmX binding inhibition; O15151+Q00987; SaOS-2 split-luciferase Mdm2/MdmX complementation, luminescence; inhibition, % at 8 µM; actives 3% (n = 330,000); AID 485346;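 active means inhibition of at least 50% at 8 µM in the primary screen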
697 NFkB inh – inhibitors of the PMA/ionomycin-induced NF-kB reporter in 697 B cells; actives 0.33% (n = 330,000); 697 B-cell NF-kB luciferase reporter, 16 h; AID 435022; inhibition, % at 4 µM; in the data active means inhibition above about 35%
Mdm2-MdmX conf – confirmation of human Mdm2/MdmX interaction inhibitors. shares compounds with Mdm2 MdmX PPI. Mdm2-MdmX binding, luminescent assay. inhibition, % at 8 µM. actives 55% (n = 10,000); in the data active means inhibition above about 40%
FLuc counter – counter-screen for Mdm2/MdmX inhibitors: full-length luciferase | shares compounds with Mdm2 MdmX PPI | SaOS-2 full-length luciferase counterscreen, luminescence | inhibition, % at 8 µM | actives 77% (n = 6,200);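 active means mean inhibition at 8 µM reaching about 37%, which flags the compound as non-specific, limit read from the data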;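 further: p53-null SaOS-2 cells with luciferase driven by a doxycycline-inducible promoter; compound on cells about two nights before reading with doxycycline added after day one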
Gli-Sufu confirm – Gli-SUFU antagonism confirmation, single concentration | shares compounds with Gli-Sufu antag | Sufu-KO-LIGHT cells, Gli luciferase reporter, luminescence | inhibition, % at 5 µM | actives 40% (n = 2,500);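 active means mean inhibition at 5 µM reaching about 45%, limit read from the data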;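 further: plate controls were DMSO-treated cells for no effect and wells lacking cells for full effect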
SufuKO cytotox – cytotoxic in Gli-SUFU antagonist counter-screen. shares compounds with Gli-Sufu antag. Sufu-KO-LIGHT cells cytotoxicity, ATP luminescence. cytotoxicity, % at 5 µM. actives 32% (n = 2,500);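 active means mean cytotoxicity at 5 µM above about 25%, limit read from the data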;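 further: cells exposed to compound overnight for roughly 16 to 18 hours; plate controls were DMSO wells with cells for no effect and medium without cells for full effect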
Wnt3a counter – Wnt3a reporter inhibition counter-screen; shares compounds with Gli-Sufu antag; Wnt-LIGHT cells, Wnt3a-driven luciferase reporter, luminescence; inhibition, % at 6.25 µM; actives 20% (n = 2,500); AID 651995;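 active means mean inhibition above about 25%, limit read from the data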
* marks the source's active call; other numbers are inactive results; ? = inconclusive; . = not tested or not shown; ! = not active in a repeat. This is a sample that favours compounds with a hit; in the whole collection about 4% have one here.

SMILES	Jurkat NFkB inh	Beta apoptosis	Gli-Sufu antag	Mdm2 MdmX PPI	697 NFkB inh	Mdm2-MdmX conf	FLuc counter	Gli-Sufu confirm	SufuKO cytotox	Wnt3a counter
CCN(CC(=O)Nc1cccc(OC)c1)C(=O)c1cccc(S(=O)(=O)N2CCc3ccccc32)c1	.	-6	10	.	.	.	.	.	.	.
Cc1ccc(-n2c(C)cc(C3=NNC(=NC4CC4)SC3)c2C)cc1C	-52	21	60*	69*	-40	50*	120*	67*	29*	71*
Cc1cccc(-c2nc(C#N)c(NCC3CCCO3)o2)c1 (centres undefined)	-74	-3	-28	-30	-74	.	.	.	.	.
Cc1ccc(C)c(N(CC(=O)NC(C)(C)C)C(=O)CNC(=O)c2cccs2)c1	-12	-3	-3	19	2	.	.	.	.	.
COc1ccccc1CNS(=O)(=O)c1ccc(S(=O)(=O)NC2CC2)cc1	8	-3	2	-14	19	.	.	.	.	.
Cc1ccc(N(CC(=O)Nc2c(C)cccc2C)S(C)(=O)=O)cc1	-7	-2	28	-12	8	.	.	.	.	.
Cc1ccc(S(=O)(=O)Nc2ccccc2C(=O)Nc2nc(-c3ccc(F)cc3)cs2)cc1	8	99*	77*	86*	-25	90*	22	79*	35*	78*
CCN1C(=O)c2cccc3c(S(=O)(=O)NCc4ccccc4)ccc1c23	-9	3	4	47	25	.	.	.	.	.
CCN(CC)c1ccc(CNc2nc3ccccc3n2CCN2CCCCC2)cc1	10	88*	67*	89*	-41	48*	77*	42	23	16
O=c1[nH]c(NCc2ccccc2)nc2c1CCC2	-7	-5	4	-22	10	.	.	.	.	.
CCOC(=O)CSc1nc(N)c(C#N)c(-c2cccs2)c1C#N	-1	5	7	20	-6	.	.	.	.	.
O=c1c2ccccc2cnn1CCOc1ccccc1	-28	6	59*	60*	-163	69*	65*	38	18	95*
COc1ccc(Nc2nc(N3CCCCC3)c3ccccc3n2)cc1	16	73	58*	59*	-55	30	.	49*	39*	-24
Cc1ccc(NS(=O)(=O)c2cc([N+](=O)[O-])ccc2NNC(=S)Nc2cc(C)ccc2C)c(C)c1	11	?	62*	94*	-8	88*	39*	51*	4	62*
CCCCCN(C(=O)CCC(=O)OCc1ccccc1C(F)(F)F)c1c(N)n(CCCC)c(=O)[nH]c1=O	8	1	-22	21	2	.	.	.	.	.
NCC(=O)Nc1ccc(Cl)cc1C(=O)c1ccc[nH]1	-2	.	52	64*	29	66*	40*	33	0	11
CC(C)[C@@H]1CC[C@@H](C)C[C@H]1OC(=O)C[n+]1cc(-c2ccc(Cl)cc2)n2c1CCCCC2	21	1	66*	78*	-14	73*	29	77*	35*	-32
Clc1cccc(Nc2ncnc3ccc(Br)cc23)c1	8	19	62*	74*	-30	43*	36	20	2	11
CN1CCN(S(=O)(=O)c2cccc(C(=O)Oc3ccccc3Cl)c2)CC1	9	-7	-2	12	12	.	.	.	.	.
Cc1cc(Nc2ccccc2)nc(NCc2ccccc2)n1	36	101*	68*	53*	-43	37	59*	58*	33*	25*
COc1ccccc1OCCCCn1ncc2ccc(OC)c(OC)c2c1=O	-5	1	-3	25	-3	.	.	.	.	.
CCc1c(C)sc2nc(C(C)C)nc(SCC(=O)N3CCc4ccccc4C3)c12	-3	105*	83*	95*	-11	58*	74*	85*	41*	13
CCOCCOC(=O)c1[nH]c2c(c1C)C(=O)CC(c1cc(OC)c(OC)c(OC)c1)C2 (centres undefined)	18	25	7	19	-19	.	.	.	.	.
NC(=O)CC(NC(=O)Cc1cccc2ccccc12)c1ccc(N2CCc3ccccc3C2)c([N+](=O)[O-])c1 (centres undefined)	4	-9	11	49	1	.	.	.	.	.
Cc1ccc(C#N)c(SCc2nnc(-c3ccc(Cl)cc3)o2)n1	17	2	75*	88*	-195	92*	57*	88*	60*	99*
SMILES	Jurkat NFkB inh	Beta apoptosis	Gli-Sufu antag	Mdm2 MdmX PPI	697 NFkB inh	Mdm2-MdmX conf	FLuc counter	Gli-Sufu confirm	SufuKO cytotox	Wnt3a counter
COc1ccccc1CCNC(=O)CCSc1nc(-c2ccco2)cc(C(F)(F)F)n1	1	6	1	23	1	.	.	.	.	.
Cc1ccc(NC(=O)c2ccc(Cl)c(N3C(=O)CCC3=O)c2)cc1	9	.	43	4	19	.	.	.	.	.
CC(=O)Oc1c(-c2ccc(Br)o2)oc2ccccc2c1=O	0	2	-2	93*	2	41*	30	.	.	.
O=C(CN1CCCC1)N/N=C/c1c(O)ccc2ccccc12	20	51	55	72*	8	76*	39*	66*	37*	60*
NC(=O)C1CCN(c2ccc3c(c2)S(=O)(=O)c2ccccc2C3=O)CC1	-40	-1	3	11	-4	.	.	.	.	.
C#CC[N+](C)(C)CCCCCCCCCC	30	16	56*	71*	-7	68*	56*	58*	37*	48*
O=C1c2ccccc2C(=O)N1CCC1(O)C(c2ccccc2)=Nc2ccccc21 (centres undefined)	.	.	-9	.	.	.	.	.	.	.
CC1CCN(Cc2c(C(=O)N/N=C/c3ccccc3O)nnn2-c2nonc2N)CC1	36	95*	52	69*	-13	80*	32	62*	23	27*
CSc1cc(-c2ccccc2)n(C)c(=O)c1C#N	13	1	-4	4	6	.	.	.	.	.
COc1ccc(-c2c[n+](CC(=O)OC3CC(C)CCC3C(C)C)c3n2CCC3)cc1 (centres undefined)	16	103*	90*	63*	6	31	57*	89*	26*	20
COc1ccc(Cl)cc1NC(=O)NC1CCCCC1	-1	0	-2	7	4	.	.	.	.	.
CC1CCC(C(C)C)C(OC(=O)Cn2c(-c3ccc(Br)cc3)[n+](C)c3ccccc32)C1 (centres undefined)	30	106*	70*!	100*	-61	95*	57*	70*	41*	-27
